According to the supplement of paper PMC12669032:
A number with no mark means an inactive call.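 Rule for the calls: active = AUC reduced over 20% with Padj below 0.05 in at least 2 of 3 replicates; inactive = otherwise.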

Assays:
Assay in all cases: growth AUC relative to DMSO control (median of replicates) (fraction); higher = more growth (less inhibition), active = hit call of the paper
Conditions in all cases: 20 µM; 24 h
Akkermansia muciniphila = test system: Akkermansia muciniphila
How it was run: (§1)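 Gut bacteria were grown singly in mGAM at 37 °C without oxygen, from OD600 0.05, alongside 20 µM compound in 1% DMSO, and OD600 was read each hour for 24 h. Area under the growth curve was normalised to the median of solvent-only wells per plate, or to row and column medians on the industrial chemical plate. The minimum OD was set to 0 beforehand, and the reported value is the median of three biological replicates grown on separate days.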

Bacteroides caccae = test system: Bacteroides caccae
How it was run: as §1

Bacteroides clarus = test system: Bacteroides clarus
How it was run: as §1

Bacteroides dorei = test system: Bacteroides dorei
How it was run: as §1

Bacteroides stercoris = test system: Bacteroides stercoris
How it was run: as §1

[1] = test system: Bacteroides thetaiotaomicron
How it was run: as §1

Bacteroides uniformis = test system: Bacteroides uniformis
How it was run: as §1

[2] = test system: Bifidobacterium longum subsp. longum
How it was run: as §1

Clostridium difficile = test system: Clostridium difficile
How it was run: as §1

Collinsella aerofaciens = test system: Collinsella aerofaciens
How it was run: as §1

Coprococcus comes = test system: Coprococcus comes
How it was run: as §1

Escherichia coli ED1a = test system: Escherichia coli ED1a
How it was run: as §1

Escherichia coli IAI1 = test system: Escherichia coli IAI1
How it was run: as §1

Eubacterium rectale = test system: Eubacterium rectale
How it was run: as §1

[3] = test system: Fusobacterium nucleatum subsp. animalis
How it was run: as §1

Lactobacillus gasseri = test system: Lactobacillus gasseri
How it was run: as §1

Lactobacillus paracasei = test system: Lactobacillus paracasei
How it was run: as §1

Odoribacter splanchnicus = test system: Odoribacter splanchnicus
How it was run: as §1

[4] = test system: Parabacteroides distasonis
How it was run: as §1

Parabacteroides merdae = test system: Parabacteroides merdae
How it was run: as §1

SMILES	growth AUC (Akkermansia muciniphila)	growth AUC (Bacteroides caccae)	growth AUC (Bacteroides clarus)	growth AUC (Bacteroides dorei)	growth AUC (Bacteroides stercoris)	growth AUC [1]	growth AUC (Bacteroides uniformis)	growth AUC [2]	growth AUC (Clostridium difficile)	growth AUC (Collinsella aerofaciens)	growth AUC (Coprococcus comes)	growth AUC (Escherichia coli ED1a)	growth AUC (Escherichia coli IAI1)	growth AUC (Eubacterium rectale)	growth AUC [3]	growth AUC (Lactobacillus gasseri)	growth AUC (Lactobacillus paracasei)	growth AUC (Odoribacter splanchnicus)	growth AUC [4]	growth AUC (Parabacteroides merdae)
COC1CCC2(CC1)NC(=O)C(c1cc(C)ccc1C)=C2O (stereo not given)	0.863	0.974	1.05	1.02	1.12	1.01	1.01	1.09	1.02	1.05	1.02	1.03	1.02	1.13	1.13	0.95	1.05	1.05	1.01	1.08
Cc1ccc(Cl)cc1	0.981	0.982	1.03	1.04	0.936	1.01	1.01	0.993	1.04	1	1	1.01	1.05	0.962	1.1	1.06	0.997	0.964	0.984	0.99
CC(C)C1C2CCC1c1c(NC(=O)c3cn(C)nc3C(F)F)cccc12 (stereo not given)	0.967	0.88	0.85	0.965	0.902	0.906	0.912	0.912	0.962	0.969	0.966	1	0.957	0.971	0.906	0.702	0.965	0.758	0.533 (active)	0.862
COC1CCC2(CC1)NC(=O)C(O)(c1cc(C)ccc1C)C2=O (stereo not given)	1	0.984	1.02	1.03	1.15	1.01	1.02	1.05	1.02	0.981	1.03	1.01	1.02	1.1	1.16	1.02	1.06	1.06	1.02	1.06
CCCOC(=O)c1ccc(C(=O)OCCC)nc1	1.06	1.01	0.99	1.04	0.94	1.02	0.99	1.05	0.99	0.967	1.05	1	1	1.03	0.944	0.966	0.861	1.07	1	0.986
CC(C)([CH2][Sn]([CH2]C(C)(C)c1ccccc1)([CH2]C(C)(C)c1ccccc1)[O][Sn]([CH2]C(C)(C)c1ccccc1)([CH2]C(C)(C)c1ccccc1)[CH2]C(C)(C)c1ccccc1)c1ccccc1	1.07	0.969	1.01	0.989	0.969	1.02	0.993	1.02	0.956	1.01	0.98	0.999	0.978	0.998	1.03	0.963	0.988	1.06	1.04	0.954
CCc1nc2ncnn2c(N)c1CCCC(=O)O.Cl	1.12	0.907	1.03	1	1.14	0.985	1.02	1.01	1.04	1	1.02	1.02	1.05	1.07	1.13	0.975	1.1	0.952	0.991	0.997
COC(=O)c1ccc(C(F)(F)F)nc1S(=O)(=O)[N-]C(=O)Nc1nc(OC)cc(OC)n1.[Na+]	0.963	1.01	0.997	1.01	0.908	0.993	0.978	0.938	1.05	1.03	0.979	0.983	0.966	0.961	0.965	0.986	0.921	1.07	1	0.974
O=C(Nc1ccc(F)cc1)c1cccc(Oc2cccc(C(F)(F)F)c2)n1	0.978	0.964	0.886	0.895	0.82	1	1.02	1.04	0.934	0.865	0.993	0.95	0.95	1.02	0.927	0.87	0.927	1.07	0.905	0.911
CCOC(=O)NCCOc1ccc(Oc2ccccc2)cc1	0.87	0.934	0.928	0.854	0.968	0.891	0.958	0.914	0.98	0.984	0.954	1	0.976	0.956	0.943	1.03	0.949	0.931	0.932	0.974
O=C(O)[C@@H](S)[C@@H](S)C(=O)O	1.14	1.01	1.05	1.01	1.17	1.04	1.04	1.02	1.01	1.02	1.03	1.02	1.03	1.18	1.05	0.993	1.02	0.985	1.04	1.04
CC(C)N(C(=O)C(=O)O)c1ccc(F)cc1	1.04	1.02	1.03	1.02	1.23	1.02	0.993	1.05	1.03	1.01	0.985	1.03	1.02	1.05	1.18	1.05	1	1.04	1	1.01
CC(C)(CO)C(O)(CCc1ccc(Cl)cc1)Cn1cncn1 (stereo not given)	1.01	0.955	0.998	0.967	1.01	0.969	0.994	0.967	0.991	0.991	0.989	1.03	0.999	1.1	1	0.88	1.04	0.979	0.88	0.985
C=CCOC(Cn1ccnc1)c1ccc(Cl)cc1Cl (stereo not given)	0.972	0.944	0.96	0.959	1.12	0.983	0.941	1.05	0.926	0.873	0.0723 (active)	0.986	0.967	0.0607 (active)	0.938	0.851	0.969	0.882	0.847	0.919
COc1nc(C)nc(NC(=O)NS(=O)(=O)c2ccccc2OCCCl)n1	1.06	1.09	1.01	1.02	1.02	0.985	1.01	1	0.998	0.993	1.02	0.948	1	0.987	0.953	0.933	0.982	1	0.98	0.97
COC1CCC2(CC1)NC(=O)C(c1cc(C)ccc1C)=C2OC1OC(CO)C(O)C(O)C1O (stereo not given)	1.1	0.946	1.02	0.993	1.21	0.984	1.02	1	1.02	1.01	1.03	1.03	1.03	1.1	1.17	0.948	1.01	0.994	1.01	1.05
